From PubChem BioAssay (NCATS)
Results filed as inconclusive are left out. Calls of active or inactive are those of the source. Unless noted, calls come from the whole dose curve; as a rule, active = well fitted curve in the direction sought with a large enough effect; inconclusive = small, poorly fitted or top-dose-only effect, or another doubt; inactive = no such curve, though single readings can be large; an effect the other way counts as inactive or inconclusive.

Columns and labels:
[1] = molecular target: Glucocorticoid receptor (Homo sapiens) (UniProt P04150); experiment: GR-GFP Redistribution (AID 450;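 active = compounds whose dose series gives a full or clear partial fitted curve of increased nuclear translocation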; note: potency is the fitted concentration of half-maximal effect); conditions: U2OS GR-GFP nuclear translocation, laser cytometry, 2 h
[2] = molecular target: Glucocorticoid receptor (Homo sapiens) (UniProt P04150); experiment: GR-EFC Redistribution (AID 451; calls by dose curve; note: potency is the fitted concentration of half-maximal effect); conditions: CHO-K1 GR-EFC translocation, beta-gal luminescence, 2 h
How it was run: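 Translocation of GR-ED fusion to nuclear EA restores b-gal, read by luminescence after 1 h room-temperature detection. Engineered CHO-K1 biosensor cells, 1,000/well, exposed 2 h at 37 C to titrations up to 46 uM final.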

[3] = molecular target: Mitogen-activated protein kinase 10 (Mus musculus) (UniProt Q61831); experiment: JNK3 AlphaScreen Assay (AID 530; active = well fitted curve in either direction with a large enough effect, not every such curve was filed as active;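 note: kinase came from lysate of stimulated human HepG2 cells; signal reports phosphorylation of biotinylated GST-cJun 1-79 at Ser73 with 10 µM ATP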); conditions: JNK3 lysate, c-Jun phosphorylation; series mostly up to 57.1 µM
How it was run: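 Compound titrations were preincubated 15 minutes at room temperature with substrate, antibody and pre-activated JNK3-containing HepG2 lysate. Reactions were started with 10 uM ATP and stopped with EDTA-containing bead buffer for AlphaScreen detection.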

[4] = molecular target: 3',5'-cyclic-AMP phosphodiesterase 4B (Homo sapiens) (UniProt Q07343); experiment: qHTS Assay for Inhibitors of PDE-IV (AID 607; active = well fitted activation curve with a large enough effect in the main read-out, with a control signal flat, not every such curve was filed as active); conditions: HEK293 ACTOne CNG channel cells, membrane potential fluorescence; series mostly up to 22.9 µM
How it was run: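 Live HEK293 cells with a modified cyclic nucleotide-gated (CNG) channel report intracellular cAMP via membrane-potential dye fluorescence (ex 535/em 590 nm). Endogenous PDE-IV was targeted. Compounds were tested at up to 22.9 uM final; RO 20-1724 100 uM served as control.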

[5] = molecular target: Cytochrome P450 3A4 (Homo sapiens) (UniProt P08684); experiment: qHTS Assay for Inhibitors and Substrates of Cytochrome P450 3A4 (AID 884); conditions: recombinant CYP3A4, Luciferin-PPXE luminescence; series mostly up to 57.1 µM; note: nearly all actives have a fitted effect of over 50% in size; note: potency is the fitted concentration of half-maximal effect
How it was run: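 20 nM human CYP3A4 with 25 uM Luciferin-PPXE (at KM) in 200 mM KPO4, preincubated 10 min with compound; NADPH regeneration started a 60 min RT reaction. Luciferin detected by luminescence, normalized to 57 uM ketoconazole as full inhibition.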

[6] = molecular target: Cytochrome P450 3A4 (Homo sapiens) (UniProt P08684); experiment: qHTS Assay for Activators of Cytochrome P450 3A4 (AID 885); conditions: recombinant CYP3A4, Luciferin-PPXE luminescence, 60 min; series mostly up to 57.1 µM; note: nearly all actives have a fitted effect of over 65% in size
How it was run: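 Quantitative HTS format: compounds preincubated with 20nM human CYP3A4 and Luciferin-PPXE substrate at KM, reaction started by NADPH regeneration, stopped after 60 min, luciferase luminescence read 20 min later.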

[7] = molecular target: Cytochrome P450 2C19 (Homo sapiens) (UniProt P33261); experiment: qHTS Assay for Inhibitors and Substrates of Cytochrome P450 2C19 (AID 899); conditions: recombinant CYP2C19, luciferin-H EGE luminescence; series mostly up to 57.1 µM; note: nearly all actives have a fitted effect of over 60% in size; note: potency is the fitted concentration of half-maximal effect
How it was run: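 Luminescence readout of luciferin formed from 10uM Luciferin-H EGE (KM level) by 5 nM CYP2C19 in 50mM KPO4. 60 min NADPH-driven reaction at 37C after 10 min compound preincubation; data scaled to 57uM ketoconazole inhibition.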

[8] = molecular target: DNA dC->dU-editing enzyme APOBEC-3G (Homo sapiens) (UniProt Q9HC16); experiment: qHTS for inhibitors of Vif-A3G interactions: Validation (AID 588379); conditions: Vif-A3G protein interaction assay; series mostly up to 46.1 µM
How it was run: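 HeLa cells stably expressing Vif and A3G-eYFP, 700 cells/well, incubated overnight at 37 deg C, then exposed to compound overnight at 37 deg C. Inhibition of Vif-mediated degradation read as increased yellow fluorescence (Ex 488/Em 500-530) by laser-scanning cytometry.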

[9] = test system: Zika virus NS2B-NS3 protease; experiment: Primary screen GU AMC qHTS for Zika virus inhibitors (AID 1347154); conditions: Zika NS2B-NS3 unlinked protease, AMC fluorogenic substrate; series mostly up to 54.1 µM; note: nearly all actives have a fitted effect of over 70% in size
How it was run: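 Fluorogenic AMC-substrate cleavage by noncovalent NS2B-NS3 protease complex (25 nM, pH 8.0 Tris buffer with Tween 20) followed for 15 minutes at room temperature (~20% conversion). Percent inhibition from ex340/em450 signal change, fitted by 4-parameter Hill equation.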

[10] = Primary qHTS for small molecule stabilizers of the endoplasmic reticulum resident proteome: Secreted ER Calcium Modulated Protein (SERCaMP) assay (AID 1508630); conditions: SH-SY5Y GLuc-SERCaMP (Gaussia luciferase released on ER calcium loss) secretion, thapsigargin, luminescence; series mostly up to 38.4 µM
How it was run: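 GLuc-SERCaMP-expressing SH-SY5Y cells, pretreated 16 h with compound, are challenged with thapsigargin to empty ER calcium stores; after 4 h, coelenterazine is added directly to the medium and luminescence is imaged.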

[11] = molecular target: Cytochrome P450 2C9 (Homo sapiens) (UniProt P11712); experiment: qHTS Assay for Inhibitors and Substrates of Cytochrome P450 2C9 (AID 883); conditions: recombinant CYP2C9, luciferin-H luminescence, 60 min; series mostly up to 57.1 µM; note: nearly all actives have a fitted effect of over 60% in size
How it was run: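 Luminescent read-out of deoxyluciferin hydroxylation, normalized to 57uM sulphaphenazole (AC100). Reaction: 10nM enzyme, 100uM Luciferin-H (equal to KM), 25mM KPO4, 10 min compound preincubation, then 60 min with NADPH regeneration, both at 37C.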

[12] = molecular target: Cytochrome P450 2D6 (Homo sapiens) (UniProt P10635); experiment: qHTS Assay for Inhibitors and Substrates of Cytochrome P450 2D6 (AID 891); conditions: recombinant CYP2D6, luciferin-ME EGE luminescence; series mostly up to 57.1 µM; note: potency is the fitted concentration of half-maximal effect; nearly all actives have a fitted effect of over 60% in size
How it was run: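 Human CYP2D6 (5 nM) with 30 uM Luciferin-ME EGE (at Km) in 100 mM KPO4, compound preincubated 10 min, then NADPH regeneration system for 60 min at room temperature. Luciferin read by luminescence; normalized to 1.43 uM quinidine.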

[13] = molecular target: Ubiquitin carboxyl-terminal hydrolase 1 (Homo sapiens) (UniProt O94782); experiment: Inhibitors of USP1/UAF1: Pilot qHTS (AID 504865); conditions: purified USP1/UAF1, Ub-rhodamine cleavage fluorescence; series mostly up to 114 µM;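 note: rhodamine fluorescence freed from ubiquitin-rhodamine substrate followed over time; top concentration of the series differs between compounds; nearly all actives have a fitted effect of over 35% in size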
How it was run: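 Deubiquitinase activity followed as kinetic rhodamine fluorescence release from 150 nM Ub-Rho. 1 nM USP1/UAF1 with compound, after 15 min room-temperature preincubation, in HEPES pH 7.8 buffer containing TCEP, EDTA, BSA and Tween-20.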

Measured: Potency

Chain of 3',5'-cyclic-AMP phosphodiesterase 4B (Homo sapiens) (Q07343 whole entry, looked up): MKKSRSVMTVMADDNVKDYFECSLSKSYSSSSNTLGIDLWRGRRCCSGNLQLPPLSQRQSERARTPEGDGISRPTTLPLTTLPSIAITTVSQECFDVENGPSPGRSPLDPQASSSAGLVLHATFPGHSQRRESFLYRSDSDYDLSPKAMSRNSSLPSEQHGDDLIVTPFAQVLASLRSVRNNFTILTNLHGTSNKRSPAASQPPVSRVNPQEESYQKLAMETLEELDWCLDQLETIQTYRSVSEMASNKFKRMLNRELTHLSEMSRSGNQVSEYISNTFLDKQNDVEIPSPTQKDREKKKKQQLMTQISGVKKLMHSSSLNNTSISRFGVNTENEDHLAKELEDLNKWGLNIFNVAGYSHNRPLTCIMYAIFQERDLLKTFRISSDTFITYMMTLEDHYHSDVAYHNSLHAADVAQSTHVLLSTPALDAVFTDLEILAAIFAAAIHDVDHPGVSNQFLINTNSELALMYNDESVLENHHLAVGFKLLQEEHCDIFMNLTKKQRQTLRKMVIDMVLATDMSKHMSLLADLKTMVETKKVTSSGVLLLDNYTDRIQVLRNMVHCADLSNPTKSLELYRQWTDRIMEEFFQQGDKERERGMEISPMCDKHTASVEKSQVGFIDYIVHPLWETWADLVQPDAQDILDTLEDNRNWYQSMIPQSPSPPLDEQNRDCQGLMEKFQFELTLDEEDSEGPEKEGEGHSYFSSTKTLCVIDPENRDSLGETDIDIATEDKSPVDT
Chain of Glucocorticoid receptor (Homo sapiens) (P04150 whole entry, looked up, the tested form may be a part): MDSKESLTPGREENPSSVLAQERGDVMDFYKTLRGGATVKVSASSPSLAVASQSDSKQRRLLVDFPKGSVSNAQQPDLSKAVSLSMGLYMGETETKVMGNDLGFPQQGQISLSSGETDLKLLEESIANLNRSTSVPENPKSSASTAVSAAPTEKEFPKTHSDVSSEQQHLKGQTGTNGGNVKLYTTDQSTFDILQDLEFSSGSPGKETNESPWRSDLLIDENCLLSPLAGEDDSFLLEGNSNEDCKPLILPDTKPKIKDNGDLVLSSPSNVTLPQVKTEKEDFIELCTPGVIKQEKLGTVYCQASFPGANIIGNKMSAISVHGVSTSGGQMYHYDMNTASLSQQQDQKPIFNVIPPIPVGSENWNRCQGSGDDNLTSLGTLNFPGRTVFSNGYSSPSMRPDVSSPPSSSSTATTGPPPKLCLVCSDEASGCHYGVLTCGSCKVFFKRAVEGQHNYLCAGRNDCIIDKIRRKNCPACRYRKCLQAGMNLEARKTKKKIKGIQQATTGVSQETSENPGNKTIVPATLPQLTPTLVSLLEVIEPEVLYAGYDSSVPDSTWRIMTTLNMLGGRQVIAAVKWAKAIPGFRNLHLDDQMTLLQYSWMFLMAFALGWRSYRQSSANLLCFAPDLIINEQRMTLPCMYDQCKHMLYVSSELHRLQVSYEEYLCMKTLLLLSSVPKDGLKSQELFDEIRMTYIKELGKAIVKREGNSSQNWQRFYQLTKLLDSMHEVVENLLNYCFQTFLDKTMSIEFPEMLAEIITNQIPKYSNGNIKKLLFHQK
Chain of DNA dC->dU-editing enzyme APOBEC-3G (Homo sapiens) (Q9HC16 whole entry, looked up): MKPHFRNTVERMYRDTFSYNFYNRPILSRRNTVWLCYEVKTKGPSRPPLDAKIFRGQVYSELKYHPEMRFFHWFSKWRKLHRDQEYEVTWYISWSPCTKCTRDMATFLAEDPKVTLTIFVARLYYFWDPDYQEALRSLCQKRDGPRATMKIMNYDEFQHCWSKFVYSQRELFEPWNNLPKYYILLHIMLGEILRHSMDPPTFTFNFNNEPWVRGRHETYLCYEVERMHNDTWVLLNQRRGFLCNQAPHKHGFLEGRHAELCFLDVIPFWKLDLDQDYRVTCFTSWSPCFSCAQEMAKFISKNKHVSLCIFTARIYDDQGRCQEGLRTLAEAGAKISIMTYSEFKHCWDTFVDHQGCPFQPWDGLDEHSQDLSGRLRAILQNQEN
Chain of Cytochrome P450 3A4 (Homo sapiens) (P08684 whole entry, looked up): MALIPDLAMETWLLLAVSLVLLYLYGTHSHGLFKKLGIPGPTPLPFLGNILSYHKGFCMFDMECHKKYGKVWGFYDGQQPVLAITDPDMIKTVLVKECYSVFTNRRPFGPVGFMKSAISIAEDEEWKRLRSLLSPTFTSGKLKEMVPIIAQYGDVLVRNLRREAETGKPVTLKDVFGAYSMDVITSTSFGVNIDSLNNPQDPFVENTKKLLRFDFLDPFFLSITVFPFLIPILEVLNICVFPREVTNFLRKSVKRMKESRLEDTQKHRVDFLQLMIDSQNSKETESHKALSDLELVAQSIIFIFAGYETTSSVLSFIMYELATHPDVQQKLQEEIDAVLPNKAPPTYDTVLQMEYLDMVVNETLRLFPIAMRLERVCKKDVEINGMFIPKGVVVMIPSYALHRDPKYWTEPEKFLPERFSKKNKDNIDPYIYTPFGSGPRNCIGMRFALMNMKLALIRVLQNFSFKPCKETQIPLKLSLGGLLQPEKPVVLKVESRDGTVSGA
Chain of Ubiquitin carboxyl-terminal hydrolase 1 (Homo sapiens) (O94782 whole entry, looked up): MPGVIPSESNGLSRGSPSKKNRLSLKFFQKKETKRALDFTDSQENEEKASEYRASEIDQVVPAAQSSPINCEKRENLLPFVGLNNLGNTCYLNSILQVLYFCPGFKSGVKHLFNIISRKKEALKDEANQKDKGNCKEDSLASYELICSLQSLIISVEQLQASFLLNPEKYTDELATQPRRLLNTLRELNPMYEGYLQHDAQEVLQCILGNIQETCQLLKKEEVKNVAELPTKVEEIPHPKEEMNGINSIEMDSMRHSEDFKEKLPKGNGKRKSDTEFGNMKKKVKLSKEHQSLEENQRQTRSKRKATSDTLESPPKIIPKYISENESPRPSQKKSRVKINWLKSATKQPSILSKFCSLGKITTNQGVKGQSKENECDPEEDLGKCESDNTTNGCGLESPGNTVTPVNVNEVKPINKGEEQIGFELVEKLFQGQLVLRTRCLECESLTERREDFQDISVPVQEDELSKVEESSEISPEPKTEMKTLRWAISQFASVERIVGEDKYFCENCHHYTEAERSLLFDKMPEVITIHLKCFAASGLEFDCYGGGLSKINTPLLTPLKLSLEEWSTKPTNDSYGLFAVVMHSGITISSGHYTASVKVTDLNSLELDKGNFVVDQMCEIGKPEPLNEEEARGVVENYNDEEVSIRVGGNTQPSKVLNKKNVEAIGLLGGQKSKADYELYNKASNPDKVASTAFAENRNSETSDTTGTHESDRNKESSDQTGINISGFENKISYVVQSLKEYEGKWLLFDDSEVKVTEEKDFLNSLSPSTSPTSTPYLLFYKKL
Chain of Cytochrome P450 2C19 (Homo sapiens) (P33261 whole entry, looked up): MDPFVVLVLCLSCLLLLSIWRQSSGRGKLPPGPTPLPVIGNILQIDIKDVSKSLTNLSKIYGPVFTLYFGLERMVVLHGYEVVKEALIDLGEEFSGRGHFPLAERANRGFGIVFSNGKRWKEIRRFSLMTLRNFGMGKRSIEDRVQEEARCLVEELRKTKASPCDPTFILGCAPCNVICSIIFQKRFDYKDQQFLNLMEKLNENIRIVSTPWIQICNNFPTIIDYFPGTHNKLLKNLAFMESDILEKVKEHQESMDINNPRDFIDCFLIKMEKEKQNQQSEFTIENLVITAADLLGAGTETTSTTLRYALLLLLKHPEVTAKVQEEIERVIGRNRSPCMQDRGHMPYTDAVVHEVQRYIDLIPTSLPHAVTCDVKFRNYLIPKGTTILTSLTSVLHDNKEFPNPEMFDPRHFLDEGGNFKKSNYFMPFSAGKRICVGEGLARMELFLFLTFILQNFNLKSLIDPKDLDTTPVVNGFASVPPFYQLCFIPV
Chain of Cytochrome P450 2C9 (Homo sapiens) (P11712 whole entry, looked up): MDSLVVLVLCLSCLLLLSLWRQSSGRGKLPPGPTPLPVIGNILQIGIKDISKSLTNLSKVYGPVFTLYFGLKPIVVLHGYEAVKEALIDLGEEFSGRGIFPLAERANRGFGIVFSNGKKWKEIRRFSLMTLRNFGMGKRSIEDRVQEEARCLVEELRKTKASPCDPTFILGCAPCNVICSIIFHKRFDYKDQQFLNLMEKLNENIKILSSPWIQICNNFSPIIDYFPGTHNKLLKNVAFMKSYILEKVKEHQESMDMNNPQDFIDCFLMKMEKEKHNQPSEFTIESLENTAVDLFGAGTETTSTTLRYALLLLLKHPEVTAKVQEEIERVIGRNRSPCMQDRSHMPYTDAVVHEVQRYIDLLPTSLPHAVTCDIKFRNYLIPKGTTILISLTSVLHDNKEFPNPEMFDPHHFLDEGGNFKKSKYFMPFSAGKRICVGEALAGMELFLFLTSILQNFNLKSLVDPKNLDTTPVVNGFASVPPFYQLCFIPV
Chain of Cytochrome P450 2D6 (Homo sapiens) (P10635 whole entry, looked up): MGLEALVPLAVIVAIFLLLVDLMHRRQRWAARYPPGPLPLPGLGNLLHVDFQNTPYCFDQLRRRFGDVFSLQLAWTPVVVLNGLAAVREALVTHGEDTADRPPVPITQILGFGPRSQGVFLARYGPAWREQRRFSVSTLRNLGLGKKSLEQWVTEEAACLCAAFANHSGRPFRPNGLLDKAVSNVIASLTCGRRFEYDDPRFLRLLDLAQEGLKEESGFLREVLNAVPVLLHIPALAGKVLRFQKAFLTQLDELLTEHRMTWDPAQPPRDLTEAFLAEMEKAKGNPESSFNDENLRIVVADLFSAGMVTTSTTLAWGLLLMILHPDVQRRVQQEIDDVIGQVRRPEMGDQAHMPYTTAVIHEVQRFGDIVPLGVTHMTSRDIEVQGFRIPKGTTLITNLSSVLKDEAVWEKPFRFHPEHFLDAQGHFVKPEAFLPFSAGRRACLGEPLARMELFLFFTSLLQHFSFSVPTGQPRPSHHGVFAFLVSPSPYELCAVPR

CN1CCc2cc3c(cc2[C@@H]1[C@@H]1C(=O)Oc2c1ccc1c2OCO1)OCO3
inactive: [1] > 46 µM | [2] > 46 µM | [3] | [4] | [6] | [8] | [9] | [10]
active: [5] 1.26 µM | [7] 0.02 µM

N=C(N)S/C=C\C(=O)O
inactive: [1] > 46 µM | [2] > 46 µM | [3] | [8] | [9] | [10]

CC(C)(C)c1cc(O)c(C(C)(C)C)cc1O
inactive: [1] > 46 µM | [2] > 46 µM | [8] | [9] | [10]

O=C(N/N=C\c1ccccc1O)c1ccccc1O
active: [12] 7.94 µM
inactive: [1] > 46 µM | [2] > 46 µM | [4] | [11] | [6] | [7] | [9] | [10]

COc1cc(COc2cc(N)c(Cl)cc2C(=O)CCC2CCN(CCNS(C)(=O)=O)CC2)cc(OC)c1
active: [5] 2 µM
inactive: [1] > 46 µM | [2] > 46 µM | [3] | [6] | [8] | [9] | [10]

Cc1ccc(-c2nn(CC(C)(C)C)c3ncnc(N)c23)cc1
inactive: [1] > 46 µM | [2] > 46 µM | [3] | [8] | [9] | [10]

COc1ccccc1N1CCN(CCn2c(=O)[nH]c3c([nH]c4ccccc43)c2=O)CC1
inactive: [1] > 46 µM | [2] > 46 µM | [3] | [4] | [6] | [8] | [9] | [10]

O=C(NC1CCN(Cc2ccccc2)CC1)c1ccc(I)cc1
inactive: [1] > 46 µM | [2] > 46 µM | [3] | [4] | [5] | [13] | [8] | [9] | [10]

CCCCCCN(CCCCCC)C(=O)Cc1c(-c2ccc(Cl)cc2)[nH]c2ccc(Cl)cc12
inactive: [2] > 46 µM | [3] | [4] | [6] | [13] | [8] | [9] | [10]

NCCCCCCNS(=O)(=O)c1cccc2ccccc12
inactive: [1] > 46 µM | [2] > 46 µM | [3] | [4] | [6] | [8] | [9] | [10]
active: [5] 6.31 µM
